Among all 60,000 compounds or so, about 65 (0.1%) were called active. The call rests on the fitted dose curve; in most records, active means well fitted inhibition curve with a large enough effect; inconclusive means small, poorly fitted or top-dose-only effect; inactive means no such curve, though single readings can be large or run the other way. The entries come from a sample that favours actives as a whole.
The compounds below were run against Ubiquitin carboxyl-terminal hydrolase 2 (Homo sapiens) (UniProt O75604) (assay: qHTS Assay for Inhibitors of Ubiquitin-specific Protease USP2a). Details: USP2a enzymatic assay; Potency: qHTS inhibition; series mostly up to 38.3 µM; activity change, negative = inhibition: at the top concentration.
In short: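 USP2 core (20nM final) preincubated 30 min RT with compound, then Ub-PLA2 20nM and NBD C6-HPC 20uM final added; buffer 20mM Tris-HCl pH 8.0, 2mM CaCl2. Fluorescence Ex 460/Em 535 read at 0 and 2.5 h; normalized to NEM.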
Further: nearly all actives have a fitted effect of over 60% in size.
Potency means the concentration at half of the fitted maximal effect.
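Wherever activity change, negative = inhibition is given: plate controls were DMSO for no effect and NEM full inhibition control for full effect.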

Ubiquitin carboxyl-terminal hydrolase 2 (Homo sapiens), sequence (O75604 whole entry, looked up): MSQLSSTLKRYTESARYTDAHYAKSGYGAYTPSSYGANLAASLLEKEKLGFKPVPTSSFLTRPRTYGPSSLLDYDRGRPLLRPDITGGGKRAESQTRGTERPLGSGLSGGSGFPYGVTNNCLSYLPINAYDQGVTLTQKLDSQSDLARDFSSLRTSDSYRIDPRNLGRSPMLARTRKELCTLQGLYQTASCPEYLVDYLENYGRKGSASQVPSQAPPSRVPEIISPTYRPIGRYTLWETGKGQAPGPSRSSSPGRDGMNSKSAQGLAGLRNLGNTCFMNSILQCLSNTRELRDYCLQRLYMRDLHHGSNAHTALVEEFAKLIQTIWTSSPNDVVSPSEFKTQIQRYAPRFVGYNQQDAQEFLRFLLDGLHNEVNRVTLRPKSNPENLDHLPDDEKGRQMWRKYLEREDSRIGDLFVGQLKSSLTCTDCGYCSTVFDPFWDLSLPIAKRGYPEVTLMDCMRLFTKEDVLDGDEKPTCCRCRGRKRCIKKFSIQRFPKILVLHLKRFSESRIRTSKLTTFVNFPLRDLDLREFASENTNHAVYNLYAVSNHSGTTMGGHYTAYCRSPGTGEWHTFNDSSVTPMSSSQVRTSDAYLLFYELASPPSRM

| SMILES | activity change, negative = inhibition | Potency |
| --- | --- | --- |
| N#CC1=C(N)Oc2cc(O)ccc2C1C1CCCCC1 (configuration not stated) | -16.2% (inactive) |  |
| O=C(Nc1cccc(F)c1)N1CC2(CCN(C(=O)c3csnn3)CC2)C1 | 12.9% (inactive) |  |
| Cc1ccc(NC(=O)C2CC(c3ccc(F)cc3)=NO2)cc1 (configuration not stated) | -1.08% (inactive) |  |
| CSCCC(NC(=O)c1ccc(=O)n(C)n1)c1nc2ccccc2[nH]1 (configuration not stated) | 0.955% (inactive) |  |
| CC[C@@H]1Cc2cc(O)ccc2C2=C1c1ccc(O)cc1C[C@H]2CC |  | 25.1 µM (active) |
| Cc1cccc(C(=O)Nc2ccc(CC(=O)O)cc2)c1 | 3% (inactive) |  |
| Nc1ncnc2c1ncn2C1CC(O)C(CO)O1 (configuration not stated) | -5.52% (inactive) |  |
| CC(=NCc1ccco1)C1=C(O)c2ccccc2C1=O | 9.53% (inactive) |  |
| CC(=O)N1CCC2(CCCN(Cc3ccc(C#N)cc3)C2)CC1 | 15.6% (inactive) |  |
| C/C=C(/C)C(=O)OC1Cc2c(ccc3ccc(=O)oc23)OC1(C)C (configuration not stated) | -1.14% (inactive) |  |
| Oc1ccc2c(c1)OCC1c3cc4c(cc3OC21)OCO4 (configuration not stated) | -11.2% (inactive) |  |
| CN1CCCc2cc(C#N)c(=O)[nH]c21 | 2.48% [at 7.66 µM] (inactive) |  |
| Cc1nc2nc(COc3ccccc3)[nH]n2c(=O)c1C | -5.15% (inactive) |  |
| O=C1NC(c2cc3c(cc2Cl)OCO3)Oc2ccccc21 (configuration not stated) | -4.27% (inactive) |  |
| CC(C)=CCC/C(C)=C/CC/C(C)=C/CC/C(C)=C/CO | -13.7% (inactive) |  |
| O=C(NCCCNCc1ccccc1)c1ccc(/C=N/O)nc1 | 5.49% [at 7.66 µM] (inactive) |  |
| Cc1ccc(C)c(NC(=O)C2CC(=O)N(C(C)C)C2)c1 (configuration not stated) | 0.265% (inactive) |  |
| COCCCN1C(=O)C(=O)/C(=C(/O)c2ccc3c(c2)CC(C)O3)C1c1cccnc1 (configuration not stated) | 1.42% (inactive) |  |
| COCCn1c(=O)c(-c2cc(F)cc(F)c2)nc2cnc(N3CCNCC3)nc21 | 91.7% (inactive) |  |
| Cc1cc(=O)[nH]c(=S)[nH]1 | -1.68% (inactive) |  |
| CCCCCCOC(=O)NCC(O)c1ccccc1 (configuration not stated) | 7.61% (inactive) |  |
| CC1(C)Cc2ccccc2-c2nnc(-c3cccc(O)c3)n21 | -2.73% (inactive) |  |
| Cc1cc(C)c(C#N)c(SCc2ccc3c(c2)OCO3)n1 | -11.2% (inactive) |  |
| O=C(NCc1ccc(Cl)c(Cl)c1)c1cccnc1 | 8.48% [at 7.66 µM] (inactive) |  |
| COc1cc(OC)c(NC(=O)c2ccc(Br)o2)cc1Cl | 12% [at 7.66 µM] (inactive) |  |
| CCC12CN3CC(CC)(CN(C1)C31C(=O)N(C)c3ccc(C)cc31)C2=O (configuration not stated) | 0.969% (inactive) |  |
| CCCN1Cc2cccc(C(=O)NCc3ccccc3)c2C1=O | 6.55% (inactive) |  |
